Results reported in PubChem BioAssay (NCI).
About 79,000 compounds went through this panel and 15% of them were active in at least one assay; those are over-represented in the sample as a whole. Activity calls are given as the source filed them. Cut-off read from the data, not from the text of the source: active = growth inhibition above about 70%; inactive = the rest.

Legend:
[1] = NCI Yeast Anticancer Drug Screen. Data for the rad50 strain (AID 155);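 note: 0% = growth of vehicle-only cultures of the same strain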; conditions: S. cerevisiae rad50 strain growth inhibition, stronger effect = higher value
How it was run: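 Growth of the mutant yeast was measured after compound exposure and referenced to vehicle-treated cultures.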

[2] = NCI Yeast Anticancer Drug Screen. Data for the mec2-1 strain (AID 157); conditions: S. cerevisiae mec2-1 strain, stronger effect = higher value
How it was run: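 Mutant yeast (mec2-1) grown with compound; growth inhibition relative to vehicle control reported.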

[3] = NCI Yeast Anticancer Drug Screen. Data for the sgs1 mgt1 strain (AID 161);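 note: 0% = growth of cultures given vehicle only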; conditions: S. cerevisiae sgs1 mgt1 strain, stronger effect = higher value
How it was run: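 This yeast growth screen uses a strain with defined DNA-repair lesions; compound-treated growth is compared with vehicle-treated growth.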

[4] = NCI Yeast Anticancer Drug Screen. Data for the cln2 rad14 strain (AID 165);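 note: 0% = growth equal to vehicle treated cultures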; conditions: S. cerevisiae cln2 rad14 strain, stronger effect = higher value
How it was run: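 Readout is yeast growth inhibition versus vehicle-treated controls, using a strain with cln2 and rad14 alterations exposed to compound.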

[5] = NCI Yeast Anticancer Drug Screen. Data for the bub3 strain (AID 167); conditions: S. cerevisiae bub3 mutant strain, stronger effect = higher value
How it was run: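 Whole-cell yeast assay. The mutant strain was incubated with compounds, and growth inhibition was determined by comparison with vehicle-treated cells.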

[6] = NCI Yeast Anticancer Drug Screen. Data for the mlh1 rad18 strain (AID 175); conditions: S. cerevisiae mlh1 rad18 strain growth inhibition, stronger effect = higher value
How it was run: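 Genetically defined yeast (DNA repair-deficient) exposed to compounds; growth inhibition determined relative to vehicle.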

[7] = at 5.0 µM (retest, dose inferred, filed as 0.5)
[8] = at 50.0 µM (retest, dose inferred, filed as 5.0)

Measured: growth inhibition

COCc1ccc([N+](=O)[O-])o1
active: [1]; [8] 89% | [1]; at 50.0 µM 71.5% | [3]; [8] 76% | [3]; at 50.0 µM 78.7% | [6]; [8] 84%
inactive: [1]; [7] 17% | [2]; [7] 1% | [2]; [8] 35% | [2]; at 50.0 µM 21.6% | [3]; [7] 11% | [4]; [7] 6% | [4]; [8] 24% | [4]; at 50.0 µM 7.65% | [5]; [7] 2% | [5]; [8] 36% | [5]; at 50.0 µM 1.2% | [6]; [7] 17% | [6]; at 50.0 µM 66.2%

CC12CCCCC1CCC(Br)C2=O (stereo not given)
inactive: [1]; [7] -115% | [1]; [8] -2% | [1]; at 50.0 µM 59% | [2]; [7] -40% | [2]; [8] -18% | [2]; at 50.0 µM 41.5% | [3]; [7] -51% | [3]; [8] 22% | [4]; [7] -50% | [4]; [8] -35% | [4]; at 50.0 µM -17.7% | [5]; [7] -57% | [5]; [8] -34% | [5]; at 50.0 µM 13.1% | [6]; [7] -128% | [6]; [8] -55% | [6]; at 50.0 µM 61.6%
active: [3]; at 50.0 µM 70.2%

CCC(=O)NC1=C(Cl)C(=O)c2ccccc2C1=O
active: [1]; [7] 99% | [1]; [8] 99% | [1]; at 50.0 µM 99.2% | [2]; [7] 100% | [2]; [8] 99% | [2]; at 50.0 µM 98.2% | [3]; [7] 100% | [3]; [8] 100% | [3]; at 50.0 µM 98.2% | [4]; [7] 99% | [4]; [8] 100% | [4]; at 50.0 µM 86.2% | [5]; [7] 99% | [5]; [8] 99% | [5]; at 50.0 µM 98.9% | [6]; [7] 99% | [6]; [8] 99% | [6]; at 50.0 µM 98.5%

O=C1CC2(CCCC2)C(=O)N1c1ccc(N2C(=O)CC3(CCCC3)C2=O)cc1
inactive: [1]; [7] 3% | [1]; [8] -10% | [1]; at 50.0 µM -11.8% | [2]; [7] -3% | [2]; [8] -12% | [2]; at 50.0 µM 6.95% | [3]; [7] -1% | [3]; [8] -7% | [3]; at 50.0 µM -22.4% | [4]; [7] -5% | [4]; [8] -7% | [4]; at 50.0 µM 44.1% | [5]; [7] 0% | [5]; [8] -4% | [5]; at 50.0 µM -0.9% | [6]; [7] 1% | [6]; [8] -5% | [6]; at 50.0 µM -11.7%

Cc1cccc(/C=N/NC(=S)Nc2ccccc2)n1
inactive: [1]; [7] -19% | [2]; [7] -49% | [3]; [7] -42% | [4]; [7] -37% | [5]; [7] -42% | [6]; [7] -30%
active: [1]; [8] 99% | [1]; at 50.0 µM 89.2% | [2]; [8] 99% | [2]; at 50.0 µM 92.8% | [3]; [8] 99% | [3]; at 50.0 µM 91.2% | [4]; [8] 99% | [4]; at 50.0 µM 91.8% | [5]; [8] 100% | [5]; at 50.0 µM 92% | [6]; [8] 100% | [6]; at 50.0 µM 89.3%
